Luc counter = blocks Kinase-Glo luciferase, a counter-screen artifact | AID 1379 | 200,000 compounds, 0.28% hits | Potency, µM (series often up to 38.3 µM), without a hit: top-dose activity change, negative = inhibition, hits mostly inhibitors | Q27757 | Kinase-Glo luciferase, ATP luminescence, 8 min; also: % is scaled to controls: 0 for no effect and ±100 for the full control effect; nearly all actives have a fitted effect of over 60% in size
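Compounds were added to a substrate mix at pH 7.2 (50 mM imidazole, 10 uM ATP, within the enzyme's linear range), followed by Kinase-Glo detection reagent; luminescence was measured after 8 minutes at ambient temperature.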
SMN2 splice enh = enhancers of SMN2 splice variant expression | HEK293 SMN2-luciferase splicing reporter, luminescence, 30-36 h | Potency, µM (titrated, usually from 46.1 µM), without a hit: at the top dose activity change, positive = activation, usual class: activators | 210,000 compounds, 2.8% hits | AID 1458; also: % of control where 0% means no effect; nearly all actives have a fitted effect of over 55% in size
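HEK293 cells carry an SMN2 […]–luciferase reporter in which exon 7 inclusion puts luciferase in frame. Cells were plated 10-12 h before compound addition, then incubated 30-36 h at 37C. ONE-Glo luminescence was read; sodium butyrate at 4.5 mM final served as control.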
Rab9 promoter act = Rab9 promoter activation | Huh7 Rab9 promoter-luciferase reporter, luminescence, 24 h | Potency, µM (series often up to 9.22 µM), without a hit: top-dose activation, negative = inhibition, actives largely listed as activators | 320,000 compounds, 2.8% hits; also: % of control where 0% means no effect; nearly all actives have a fitted effect of over 60% in size
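Using Huh7 cells stably transfected with Rab9 promoter–luciferase, compounds were incubated 24 h at 37 °C, 5% CO2; luciferase luminescence was read 10 min after reagent addition.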
ELG1 genotoxic = genotoxicity induction in ELG1-luciferase HEK293T cells; HEK293T ELG1-luciferase reporter, luminescence, 16 h; Potency, µM (doses to about 46 µM), for the others: at the top dose activity change, positive = activation, usual class: activators; 330,000 compounds, 1.3% hits; AID 504466; also: % of control where 0% means no effect; nearly all actives have a fitted effect of over 60% in size
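DMSO vehicle served as control against compound-treated ELG1-luciferase HEK293T cells; exposure lasted 16 hr at 37 °C and 5% CO2, followed by ONE-Glo luminescence detection after 30 min.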
FLuc modulator = inhibits or activates purified firefly luciferase, miR-21 counter-screen. 360,000 compounds, 6.9% hits. Potency, µM (highest dose often 57.5 µM), for inactives: top-dose activity change, negative = inhibition, hits mostly inhibitors. purified FLuc, Km substrates, luminescence inhibition. P08659. AID 588342;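 also: plate controls were vehicle for no effect and reference inhibitor for full effect; nearly all actives have a fitted effect of over 55% in size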
Target sequence (P08659 whole entry, looked up): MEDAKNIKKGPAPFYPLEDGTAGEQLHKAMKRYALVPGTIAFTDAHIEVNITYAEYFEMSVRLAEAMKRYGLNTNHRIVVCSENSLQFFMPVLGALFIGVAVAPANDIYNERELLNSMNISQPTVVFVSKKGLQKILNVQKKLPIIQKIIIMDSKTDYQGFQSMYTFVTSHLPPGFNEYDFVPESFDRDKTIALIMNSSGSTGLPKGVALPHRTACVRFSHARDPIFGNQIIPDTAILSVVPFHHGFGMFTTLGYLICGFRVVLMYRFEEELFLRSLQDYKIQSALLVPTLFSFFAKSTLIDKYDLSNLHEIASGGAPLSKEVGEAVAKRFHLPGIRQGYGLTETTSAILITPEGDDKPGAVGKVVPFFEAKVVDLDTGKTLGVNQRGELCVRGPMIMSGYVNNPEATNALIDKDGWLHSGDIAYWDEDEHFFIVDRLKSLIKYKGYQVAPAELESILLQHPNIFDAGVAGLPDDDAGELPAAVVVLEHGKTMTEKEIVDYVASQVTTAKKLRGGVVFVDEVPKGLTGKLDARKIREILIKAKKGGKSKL
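Purified P. pyralis luciferase, 10 nM final, with Km-level 10 uM D-luciferin and 10 uM ATP in 50 mM Tris acetate pH 7.5, 10 mM Mg acetate, 0.01% Tween-20, 0.05% BSA; 6-point qHTS titration about 60 µM downward; luminescence read.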
NPC1 promoter act = activators of NPC1 promoter; Huh7 NPC1 promoter luciferase reporter, 24 h; 320,000 compounds, 2.4% hits; Potency, µM (titrated, usually from 9.22 µM), for inactives: top-dose activation, usual class: activators; also: % of control where 0% means no effect; nearly all actives have a fitted effect of over 60% in size
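NPC1 promoter–luciferase Huh7 cells; 24 h compound; luminescence.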
Active calls of the source: *. An excerpt weighted towards active compounds, which were near 7.3% of everything screened. Calls follow the shape of the dose curve; as a rule, active = well fitted curve in the direction sought with a large enough effect; inconclusive = small, poorly fitted or top-dose-only effect, or another doubt; inactive = no such curve, though single readings can be large; an effect the other way counts as inactive or inconclusive. Potency is read from the fitted curve at half-maximal effect.

`CCOC(=O)c1sc2ncn(CC(=O)Nc3ccc(N(C)C)cc3)c(=O)c2c1C` gave SMN2 splice enh 6% and FLuc modulator 5%.
Screening S=C(NCCc1ccccc1)NCc1cccc(Cl)c1 returned Rab9 promoter act 6%, ELG1 genotoxic 3%, FLuc modulator -14% and NPC1 promoter act 17%.
For CN(Cc1cccc(-n2cccn2)c1)C(=O)CCc1nnc(C2CCCCC2)o1 the results were Luc counter -4%, Rab9 promoter act inconclusive, ELG1 genotoxic 10%, FLuc modulator 17µM* and NPC1 promoter act 12%.
Screening COc1ccc2c(c1)sc(=N)n2CC(=O)Nc1cc(C)cc(C)c1 returned Luc counter -1%, SMN2 splice enh -9%, Rab9 promoter act -9%, ELG1 genotoxic -5%, FLuc modulator 4% and NPC1 promoter act -5%.
CN(C)C(=O)CCc1nc(-c2ccc(C(C)(C)C)cc2)no1 was read as Luc counter -2%, SMN2 splice enh -12%, Rab9 promoter act 3.2µM*, ELG1 genotoxic inconclusive, FLuc modulator 5.4µM* and NPC1 promoter act 2.5µM*.
Screening CCOC(=O)/C=C(\C)N1N=C(c2ccccc2)CC1c1ccccc1 (centres undefined) returned Luc counter -11%, SMN2 splice enh inconclusive, Rab9 promoter act inconclusive, ELG1 genotoxic -9%, FLuc modulator 17µM* and NPC1 promoter act 8%.
For Cc1nc(-c2ccccc2)cn(O)c1=O the results were Luc counter 1%, SMN2 splice enh 2%, Rab9 promoter act 8%, ELG1 genotoxic 4%, FLuc modulator -19% and NPC1 promoter act -2%.
For Cc1[nH][nH]c(=O)c1C(c1ccc(-c2cccc(Cl)c2)o1)c1c(C)[nH][nH]c1=O the results were Rab9 promoter act -2%, ELG1 genotoxic -2%, FLuc modulator -20% and NPC1 promoter act -2%.
COc1ccc(N2C(S)=C(C#N)C(=O)NC23CCCCC3)cc1 was read as Luc counter -2%, Rab9 promoter act 1%, ELG1 genotoxic 0%, FLuc modulator 27µM* and NPC1 promoter act 1%.
`CCC(C)C(=O)OCC1(c2ccc(C)cc2OC(=O)C(C)C)CO1` (centres undefined) gave Rab9 promoter act -2%, ELG1 genotoxic 4%, FLuc modulator 0% and NPC1 promoter act -3%.
Screening CCn1c(NC(=S)Nc2ccccc2)nc2ccccc21 returned Luc counter -2%, SMN2 splice enh 25%, Rab9 promoter act inconclusive, ELG1 genotoxic 3%, FLuc modulator 3.4µM* and NPC1 promoter act inconclusive.
For O=C(O)CC(NC(=O)CCC1CCCCC1)c1cc([N+](=O)[O-])ccc1Cl (centres undefined) the results were Luc counter -1%, SMN2 splice enh 4%, Rab9 promoter act 2%, ELG1 genotoxic 3%, FLuc modulator inconclusive and NPC1 promoter act -3%.
CCOc1ccc(C(=O)Nc2ccc3c(c2)OCCO3)cc1Br was read as SMN2 splice enh 16µM* and FLuc modulator 1.3µM*.
Cc1cccc(Nc2nnc(SCC(=O)NCC3CCCO3)s2)c1 (centres undefined) was read as ELG1 genotoxic 4%.
`Cc1ccc(NC(=O)c2nnn(CC(=O)Nc3ccc4c(c3)OCO4)c2N)cc1C` gave Rab9 promoter act 2%, ELG1 genotoxic 2%, FLuc modulator 5.4µM* and NPC1 promoter act -1%.
`CCN(CC)c1ccc(NC(=O)c2ccc3c(c2)OCO3)cc1` gave Rab9 promoter act 2.2µM*, ELG1 genotoxic inconclusive, FLuc modulator 6.7µM* and NPC1 promoter act inconclusive.
For O=C(NCc1ccc(F)cc1)c1cccs1 the results were Rab9 promoter act 4%, ELG1 genotoxic -1%, FLuc modulator 3% and NPC1 promoter act 1%.
`CCc1cc(C(=O)Cc2ccccn2)c(O)cc1O` gave Rab9 promoter act -3%, ELG1 genotoxic -4%, FLuc modulator -4% and NPC1 promoter act 2%.
`COCCCN=Cc1c(C)[nH]n(-c2ccc(Br)c(C)c2)c1=O` gave Luc counter -5%, SMN2 splice enh 2.8µM*, Rab9 promoter act 0.5µM*, ELG1 genotoxic inconclusive, FLuc modulator 1.3µM* and NPC1 promoter act 1.4µM*.
`Cc1ccc(-c2csc(NC(=O)C3=COCCO3)n2)cc1` gave Luc counter -1%, SMN2 splice enh 14µM*, Rab9 promoter act 2.8µM*, ELG1 genotoxic inconclusive, FLuc modulator 15µM* and NPC1 promoter act inconclusive.
Screening CCNC(=S)Nc1ccc(-c2nc3ccccc3[nH]2)cc1 returned Rab9 promoter act 1.1µM*, ELG1 genotoxic inconclusive, FLuc modulator 11µM* and NPC1 promoter act 3.2µM*.
`C/C(CC(=O)NCC(C)C)=N\NC(=O)COc1cc(C)c(Br)cc1Br` gave Luc counter 1%, SMN2 splice enh 11%, Rab9 promoter act 0%, ELG1 genotoxic -1%, FLuc modulator 4% and NPC1 promoter act -2%.
CCc1nnc(NC(=O)c2csc3c2CCC(C)C3)s1 (centres undefined) was read as Luc counter -1%, SMN2 splice enh inconclusive, Rab9 promoter act 2µM*, ELG1 genotoxic inconclusive, FLuc modulator -8% and NPC1 promoter act inconclusive.
For S=c1nc(C2CCCCC2)n(-c2ccccc2)[nH]1 the results were Luc counter -3%, SMN2 splice enh -3%, Rab9 promoter act 6%, ELG1 genotoxic 0%, FLuc modulator -18% and NPC1 promoter act -1%.
`O=C(Nc1cccs1)Nc1ccc(F)cc1F` gave Luc counter 0%, SMN2 splice enh 10%, Rab9 promoter act inconclusive, ELG1 genotoxic 5%, FLuc modulator inconclusive and NPC1 promoter act 25%.
`c1c2c(cc3sc(N4CCOCC4)nc13)OCCO2` gave Luc counter inconclusive, SMN2 splice enh 1.1µM*, Rab9 promoter act 0.5µM*, ELG1 genotoxic 0.33µM*, FLuc modulator 0.95µM* and NPC1 promoter act 0.4µM*.
`Cc1ccc2nc(-c3ccc(O)c(O)c3)cn2c1` gave Rab9 promoter act 8%, ELG1 genotoxic inconclusive, FLuc modulator 3.4µM* and NPC1 promoter act inconclusive.
`Nc1n[nH]c(-c2ccc(F)cc2)n1` gave Luc counter -4%, SMN2 splice enh 14%, Rab9 promoter act -4%, ELG1 genotoxic 5%, FLuc modulator 6% and NPC1 promoter act -3%.
`NC(=O)c1c(NC(=O)c2cnccn2)sc2c1CCCC2` gave Luc counter -2%, SMN2 splice enh inconclusive, Rab9 promoter act 2µM*, ELG1 genotoxic inconclusive, FLuc modulator 2.7µM* and NPC1 promoter act inconclusive.
